aSyn 5UTR act – Activators via SNCA 5'UTR binding, MLPCN | alpha-synuclein 5'UTR reporter, activators screen | activity score, % (tested at 7.5 µM), hits read low | AID 1814, 2009 | 300,000 compounds, 7.1% hits; in the data active = activity score below about -60%
Numbers without * were called inactive. The list is a sample of the results.

SMILES | aSyn 5UTR act
O=C(Nc1ccc(F)c(F)c1)NC1CCCCC1 | -86*
O=C(Nc1ccccc1)C1=C[C@@H](c2ccc(C(F)(F)F)cc2)C[C@@H](OCCCCO)O1 | -95*
Nc1c(C(=O)Nc2ccc3c(c2)OCCO3)nnn1Cc1ccccc1Cl | -205*
O=C(Nc1cccc(O)c1)c1ccc(Br)c(S(=O)(=O)N2CCCCC2)c1 | -70*
CCOC(=O)c1cnn2c(C)cc(-c3ccccc3)nc12 | -120*
CCOC(=O)C1CCN(C(=O)/C=C/c2ccccc2)CC1 | -139*
Cc1ccnc(NC(=O)c2cccc(OC(F)F)c2)n1 | -77*
COCCN1CCN(C(=O)c2cc(COc3ccc(Cl)cc3OC)on2)CC1 | -120*
CCC(=O)Nc1cccc(C(=O)/C=C/c2ccccc2)c1 | -208*
[N-]=[N+]=CC(=O)C(O)(c1ccccc1)C(Cl)c1ccccc1 (stereo not drawn) | 47
O=[N+]([O-])c1ccc2nc(N3CCCC3)sc2c1 | -121*
COC(=O)c1c(C)[nH]c(C(=O)/C=C/c2ccccc2)c1C | -107*
O=C(O)c1ccc(N/N=C/c2ccc(OC(=O)c3cccc(Cl)c3)cc2)cc1 | 76
COc1ccc(NC(=O)c2cc(-c3ccccc3)on2)cc1 | -77*
COC(=O)c1ccc(COc2ccccc2/C=C(\C#N)C(=O)Nc2ccc(C)cc2)cc1 | -154*
COC(=O)C(C)N1C(=O)S/C(=C\c2ccc(-c3ccc(C(=O)O)cc3C)o2)C1=O (stereo not drawn) | -137*
Cc1cc(/C=C2/NC(=O)N(c3ccccc3)C2=O)c(C)n1-c1cccnc1 | -149*
CCCOC(=O)c1ccc(NC(=O)CC(C)(C)C)cc1 | -109*
Cc1cccn2c(=O)c3cc(C(=O)NCc4ccco4)c(=N)n(C4CCCCC4)c3nc12 | -69*
CCOC(=O)c1c(-c2ccccc2)cn2c(C)cc(C)nc12 | -150*
CCOc1ccc(-c2cc(C(=O)N/N=C(\C)c3cccnc3)c3ccccc3n2)cc1 | -92*
Cc1nn(Cc2ccc(F)cc2)c2sc(C(=O)Nc3ccc(N4CCOCC4)cc3N3CCOCC3)cc12 | 61
CC(C(=O)N1CCCCC1)n1sc2ccccc2c1=O (stereo not drawn) | -134*
CCOc1ccc(NC(c2ccccn2)c2oc(CO)cc(=O)c2O)cc1 (stereo not drawn) | -104*
N/C(=N\c1nc2ccccc2o1)NC(=O)c1ccccc1F | -198*
SMILES | aSyn 5UTR act
Nn1c(COc2ccccc2)nc2ccccc2c1=O | -70*
Oc1ccccc1N=Nc1nc(-c2ccccc2)c(-c2ccccc2)[nH]1 | 107
CC(C)(C)c1ccc(/C=C2\SC(=O)N(CCNC(=O)c3cccc(S(=O)(=O)N4CCOCC4)c3)C2=O)cc1 | -89*
COc1cc(C(=O)Nc2cccc(-c3nc4cc(C)ccc4o3)c2)cc(OC)c1OC | -162*
CCOc1ccc(NC(=O)CN(C)c2ccc(S(=O)(=O)N(C(C)C)C(C)C)cn2)cc1OCC | 61
O=C(CC12CC3CC(CC(C3)C1)C2)NC(=S)NCc1ccccc1 | 52
O=C(Nc1ccc(Cl)cc1C(F)(F)F)c1ccc(Cl)cc1 | -104*
O=C(NCc1cccnc1)c1ccc([N+](=O)[O-])o1 | -117*
c1ccc(C2=NN(c3ccccc3)CC2)cc1 | -157*
COc1ccc(CCNC(=O)C2CC(c3ccc([N+](=O)[O-])cc3)=NO2)cc1 (stereo not drawn) | -69*
CCN1/C(=C/c2sc(-c3ccccc3C)c[n+]2C)Sc2ccccc21 | 94
CCn1c(NC(=O)c2cccs2)nc2ccccc21 | -89*
Cc1ccc(/C=C/C2=NN(C)C(=O)CC2)cc1 | -104*
Cc1ccc2c(c1)sc1nc(=O)n(-c3ccccc3)c(=O)n12 | -68*
CSc1nc2nccc(/C=C\c3ccccc3)n2n1 | -89*
Cc1ccc(S(=O)(=O)N2CCCCC2CCNC(=O)C(=O)NCc2ccco2)cc1 (stereo not drawn) | -66*
O=C(Nc1ccccc1N1CCOCC1)c1ccc2ccccc2n1 | -118*
Cc1cc(C)cc(NC(=O)C(=O)NCCCN2CCCC2=O)c1 | -106*
CC(=O)c1ccc(Nc2ncnc3c2oc2ccccc23)cc1 | -90*
Cc1ccc(/C(N)=N/OC(=O)c2ccc3ccccc3c2)cc1 | -124*
CCOC(CNC(=O)c1ccc2nc(N3CCC(C)CC3)sc2c1)OCC | -180*
Cn1ncc(Cl)c1C(=O)Nc1nc2ccc(Cl)cc2s1 | -198*
Cc1ccc(-c2cc(C(=O)Nc3cc(C)ccc3O)no2)cc1 | -183*
CC(C)(C)c1ccc(OCc2nc(-c3ccccn3)no2)c(Br)c1 | -190*
COc1ccc(-n2nc(C(=O)NCC(=O)N3CCN(c4ccccc4)CC3)c3ccccc3c2=O)c(OC)c1 | -78*
SMILES | aSyn 5UTR act
C/C(=N\NC(=O)C1CCCN(S(=O)(=O)c2ccccc2)C1)c1ccccn1 (stereo not drawn) | 67
COC(=O)c1ccc(C(=O)OC)c(NC(=O)Nc2ccc3c(c2)OCO3)c1 | -124*
CC(=O)n1nc(-c2ccco2)nc1SCc1ccccc1 | -89*
O=[N+]([O-])c1ccc(Cl)cc1Sc1nc2ccccc2o1 | 69
O=C(Nc1ccccc1)Nc1ccc2c(c1)CCC2 | -135*
CCCCc1nc2cc(C(=O)N3CCCC(COC)C3)ccc2o1 (stereo not drawn) | -86*
CCCCN1CCc2c([nH]c3ccc(C)cc23)C1=O | -171*
